# Reference: PubChem BioAssay
# Unmarked numbers belong to inactive results. How the calls were made is not given here.
# Assay: circadian clock period modulators, cell-based, LOPAC library, luminescence reporter (AID 2774);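 further: values are relative to mean of DMSO wells on each plate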
# Settings: circadian reporter cells, at 7 µM, actives lie on both sides
row,Structure (SMILES),period change [h]
1,N[C@H](CCC(=O)NCS(=O)(=O)O)C(=O)O,0.005
2,CCNC(=O)C1OC(n2cnc3c(NCc4ccccc4)ncnc32)C(O)C1O (stereo not drawn),0.1
3,O=C(Cc1ccc(Cl)c(Cl)c1)OCCN1CCCC1,-0.095
4,CCCn1c(=O)c2[nH]c(-c3ccc(OCC(=O)Nc4ccc(C#N)cc4)cc3)nc2n(CCC)c1=O,0.13
5,Cc1cc(C)c(NC(=O)C[C@H](CC(=O)O)c2cccc3ccccc23)c(C(=O)N2CCC3(CCCC3)CC2)c1,0.275
6,Cc1c(C)c2c(c(C)c1O)CCC(C)(CN1CCN(c3cc(N4CCCC4)nc(N4CCCC4)n3)CC1)O2 (stereo not drawn),0.14
7,NC(=NCCC[C@H](N)C(=O)O)NO,-0.09
8,OC[C@H]1O[C@@H](n2cnc3c(NCCc4ccccc4)ncnc32)C(O)[C@H]1O (stereo partly drawn),0.19
9,CCCCC#Cc1nc(N)c2ncn([C@@H]3O[C@H](C(=O)NCC)[C@@H](O)[C@H]3O)c2n1,-0.015
10,CNCC[C@@H](Oc1ccc(C(F)(F)F)cc1)c1ccccc1,0.13
11,CCCCN1CCC(COC(=O)c2cc(Cl)c(N)c3c2OCCO3)CC1,-0.095
12,OC[C@H]1O[C@@H](n2cnc3c(Nc4ccccc4)ncnc32)C(O)[C@H]1O (stereo partly drawn),-0.12
13,OC[C@H]1O[C@@H](n2cnc3c(N[C@H]4CC5CCC4C5)ncnc32)[C@H](O)[C@@H]1O (stereo partly drawn),-0.33
